Measurements taken from PubChem BioAssay (EPA / NIEHS).
Values joined by “and” are separate entries in the source; they are usually repeats but may differ in a detail not shown here. Equal values may be shown once. A structure can be active in one record and inactive in another. Active and inactive are the calls of the source. How the source made its calls: active means hit-call score of the fitted dose curve at least 0.9, where 1 is the maximum; inactive means score below 0.9.

Key:
[1] = molecular target: Bile acid receptor (Homo sapiens) (UniProt Q96RI1); assay: ATG_IR1_CIS: Attagene CIS-FACTORIAL HepG2 Assay for human Nuclear Receptor Subfamily 1 Group H Member 4 (NR1H4), IR1 submotif (AID 2282946); details: IR1 reporter transcription, actives raise or lower the signal
Bile acid receptor (Homo sapiens), sequence (Q96RI1 whole entry, looked up): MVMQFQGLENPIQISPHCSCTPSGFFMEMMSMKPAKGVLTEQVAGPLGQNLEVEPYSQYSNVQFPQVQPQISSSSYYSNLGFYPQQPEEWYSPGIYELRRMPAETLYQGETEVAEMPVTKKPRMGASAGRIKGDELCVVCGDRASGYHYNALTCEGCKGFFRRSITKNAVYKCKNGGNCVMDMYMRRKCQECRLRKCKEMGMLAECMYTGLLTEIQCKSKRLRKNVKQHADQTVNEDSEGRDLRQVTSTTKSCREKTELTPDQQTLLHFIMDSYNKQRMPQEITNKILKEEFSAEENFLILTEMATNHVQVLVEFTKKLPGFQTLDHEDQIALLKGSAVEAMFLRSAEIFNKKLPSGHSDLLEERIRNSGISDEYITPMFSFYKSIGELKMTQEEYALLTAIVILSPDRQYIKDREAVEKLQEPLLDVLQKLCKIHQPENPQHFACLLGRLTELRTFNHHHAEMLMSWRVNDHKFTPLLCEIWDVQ
Method in brief: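 HepG2 cells transiently transfected with multiple cis-promoter-driven reporter units to measure endogenous transcription factor activity; 24 h exposure. Reporter mRNA read by RT-PCR, FAM labelling, HpaI digestion and capillary electrophoresis. Bidirectional fit versus DMSO.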

[2] = ATG_ISRE_CIS: Attagene CIS-FACTORIAL HepG2 Assay for human Interferon Regulatory Factor 1 (IRF1) binding to an Interferon-Stimulated Response Element (ISRE) (AID 2282948); details: HepG2 ISRE cis-reporter (Attagene), mRNA transcription readout; actives raise or lower the signal
Method in brief: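 Quantitation relies on labelled RT-PCR fragments separated by capillary electrophoresis. Human HepG2 cells bearing cis-promoter reporter constructs were treated 24 h; DMSO served as baseline for bidirectional fitting.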

[3] = ATG_M_06_CIS: Attagene CIS-FACTORIAL HepG2 Assay for M06 Transcription Factor (Internal Marker) (AID 2282950); details: HepG2 Attagene CIS-FACTORIAL M06 internal marker reporter; actives raise or lower the signal
Method in brief: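 Fluorescence-labelled RT-PCR products from cis-promoter reporter units, cut with HpaI and resolved by capillary electrophoresis, give the signal. Cells are human HepG2, dosed for 24 h. Serves as background control, fitted relative to DMSO.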

[4] = molecular target: Hypoxia-inducible factor 1-alpha (Homo sapiens) (UniProt Q16665); assay: ATG_HIF1a_CIS: Attagene CIS-FACTORIAL HepG2 Assay for human Hypoxia Inducible Factor 1 (HIF1A) (AID 2282951); details: HepG2 Attagene cis-factorial HIF1a reporter transcription; actives raise or lower the signal
Hypoxia-inducible factor 1-alpha (Homo sapiens), sequence (Q16665 whole entry, looked up): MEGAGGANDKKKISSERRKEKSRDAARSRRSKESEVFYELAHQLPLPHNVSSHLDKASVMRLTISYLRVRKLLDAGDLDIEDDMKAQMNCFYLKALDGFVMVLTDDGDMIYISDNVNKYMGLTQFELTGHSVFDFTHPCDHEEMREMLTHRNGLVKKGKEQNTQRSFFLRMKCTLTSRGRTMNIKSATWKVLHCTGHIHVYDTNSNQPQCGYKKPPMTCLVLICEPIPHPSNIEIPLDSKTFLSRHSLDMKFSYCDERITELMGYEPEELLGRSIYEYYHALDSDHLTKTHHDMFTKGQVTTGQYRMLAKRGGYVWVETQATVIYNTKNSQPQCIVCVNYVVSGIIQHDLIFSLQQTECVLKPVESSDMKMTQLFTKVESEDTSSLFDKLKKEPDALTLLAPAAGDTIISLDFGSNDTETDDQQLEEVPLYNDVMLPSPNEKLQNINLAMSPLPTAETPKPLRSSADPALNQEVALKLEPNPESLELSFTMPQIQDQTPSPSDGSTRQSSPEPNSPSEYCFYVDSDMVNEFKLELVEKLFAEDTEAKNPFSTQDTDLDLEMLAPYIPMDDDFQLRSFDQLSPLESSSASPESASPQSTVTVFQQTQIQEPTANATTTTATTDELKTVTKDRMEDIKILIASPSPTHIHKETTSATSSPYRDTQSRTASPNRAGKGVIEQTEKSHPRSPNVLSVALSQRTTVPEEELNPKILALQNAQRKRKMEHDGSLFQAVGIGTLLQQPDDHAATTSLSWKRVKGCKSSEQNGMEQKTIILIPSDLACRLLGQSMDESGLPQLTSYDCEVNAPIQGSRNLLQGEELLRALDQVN
Method in brief: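 Measures endogenous transcription-factor activity through cis-regulated reporter mRNA in HepG2. Cells dosed 24 h; transcripts quantified by RT-PCR with 6-FAM-labelled products separated by capillary electrophoresis; DMSO serves as negative control.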

[5] = molecular target: Hepatocyte nuclear factor 6 (Homo sapiens) (UniProt Q9UBC0); assay: ATG_HNF6_CIS: Attagene CIS-FACTORIAL HepG2 Assay for human Hepatocyte Nuclear Factor 6 (HNF6) (AID 2282952); details: HepG2 Attagene cis-factorial HNF6 reporter transcription; actives raise or lower the signal
Hepatocyte nuclear factor 6 (Homo sapiens), sequence (Q9UBC0 whole entry, looked up): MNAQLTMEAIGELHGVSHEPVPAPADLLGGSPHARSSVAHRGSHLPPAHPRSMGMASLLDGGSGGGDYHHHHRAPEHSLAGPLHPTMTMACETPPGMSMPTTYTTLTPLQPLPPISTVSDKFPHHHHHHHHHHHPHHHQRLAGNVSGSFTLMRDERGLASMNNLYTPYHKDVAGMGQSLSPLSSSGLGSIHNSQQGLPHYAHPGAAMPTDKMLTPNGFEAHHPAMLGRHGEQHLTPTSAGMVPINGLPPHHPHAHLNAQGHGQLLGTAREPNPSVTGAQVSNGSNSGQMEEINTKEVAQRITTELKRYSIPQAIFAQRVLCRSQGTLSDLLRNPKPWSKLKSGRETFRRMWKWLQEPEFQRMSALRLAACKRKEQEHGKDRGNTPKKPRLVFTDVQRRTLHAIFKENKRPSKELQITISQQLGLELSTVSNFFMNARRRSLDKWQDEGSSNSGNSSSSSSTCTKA
Method in brief: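 Transiently transfected HepG2 cells expressing cis-regulated reporter transcription units were exposed to chemical for 24 h in a 24-well format. Reporter transcript abundance was determined by fluorescence capillary electrophoresis.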

[6] = molecular target: Heat shock factor protein 1 (Homo sapiens) (UniProt Q00613); assay: ATG_HSE_CIS: Attagene CIS-FACTORIAL HepG2 Assay for human Heat Shock Transcription Factor 1 (HSE) (AID 2282953); details: HepG2 HSE cis-reporter, Attagene RNA transcription; actives raise or lower the signal
Heat shock factor protein 1 (Homo sapiens), sequence (Q00613 whole entry, looked up): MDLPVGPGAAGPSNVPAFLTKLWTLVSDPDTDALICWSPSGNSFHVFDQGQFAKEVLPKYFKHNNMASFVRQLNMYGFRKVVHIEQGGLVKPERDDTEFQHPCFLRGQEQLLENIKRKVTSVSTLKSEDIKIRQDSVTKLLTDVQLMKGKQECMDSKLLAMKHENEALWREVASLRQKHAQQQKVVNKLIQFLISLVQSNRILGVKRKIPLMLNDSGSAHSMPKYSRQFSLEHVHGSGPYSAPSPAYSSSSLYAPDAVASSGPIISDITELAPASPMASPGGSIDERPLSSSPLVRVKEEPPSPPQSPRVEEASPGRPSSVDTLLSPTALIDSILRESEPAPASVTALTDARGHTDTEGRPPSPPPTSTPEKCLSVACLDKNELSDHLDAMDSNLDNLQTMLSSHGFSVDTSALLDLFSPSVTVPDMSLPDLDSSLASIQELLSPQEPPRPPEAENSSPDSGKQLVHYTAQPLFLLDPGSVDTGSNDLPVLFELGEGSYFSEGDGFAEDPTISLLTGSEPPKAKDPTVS
Method in brief: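 After a 24 h incubation with test chemical, transfected HepG2 cells were harvested for RNA; reporter transcripts were measured by RT-PCR and capillary electrophoresis. Values reflect gain or loss of signal relative to DMSO.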

[7] = ATG_MRE_CIS: Attagene CIS-FACTORIAL HepG2 Assay for human Metal Responsive Element (MRE) (AID 2282954); details: HepG2 MRE cis-reporter transcription, Attagene multiplex; actives raise or lower the signal
Method in brief: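 Fluorescent reporter fragments separated by capillary electrophoresis give mRNA induction for the MRE unit after 24 h treatment of transfected HepG2 cells. Endogenous transcription-factor activity is read; DMSO serves as negative control and baseline.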

[8] = molecular target: Paired box protein Pax-6 (Homo sapiens) (UniProt P26367); assay: ATG_Pax6_CIS: Attagene CIS-FACTORIAL HepG2 Assay for human Paired Box 6 (PAX6) (AID 2282956); details: HepG2 CIS-FACTORIAL PAX6 reporter transcription, RNA readout; actives raise or lower the signal
Paired box protein Pax-6 (Homo sapiens), sequence (P26367 whole entry, looked up): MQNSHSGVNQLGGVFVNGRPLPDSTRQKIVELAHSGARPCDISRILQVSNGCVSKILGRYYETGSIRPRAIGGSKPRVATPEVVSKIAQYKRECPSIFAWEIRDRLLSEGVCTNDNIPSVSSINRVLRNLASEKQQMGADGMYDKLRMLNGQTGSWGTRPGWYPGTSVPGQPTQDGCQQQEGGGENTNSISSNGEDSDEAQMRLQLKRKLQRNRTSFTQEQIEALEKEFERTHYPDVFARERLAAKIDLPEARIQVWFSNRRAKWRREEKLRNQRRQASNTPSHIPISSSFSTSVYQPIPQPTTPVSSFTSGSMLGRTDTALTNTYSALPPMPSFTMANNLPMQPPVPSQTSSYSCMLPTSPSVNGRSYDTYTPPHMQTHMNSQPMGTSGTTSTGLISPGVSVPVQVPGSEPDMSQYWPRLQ
Method in brief: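 After twenty-four hours of chemical exposure, transfected HepG2 cells are harvested for RNA. Cis-promoter reporter transcripts are amplified, fluorescently labelled and sized by capillary electrophoresis, with gain and loss of signal scored against DMSO.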

[9] = ATG_PPRE_CIS: Attagene CIS-FACTORIAL HepG2 Assay for human Peroxisome Proliferator-activated Response Element (PPRE) (AID 2282958); details: HepG2 PPRE cis-element reporter, Attagene transcription factor profiling; actives raise or lower the signal
Method in brief: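 Cells are first transfected transiently with the multiplexed reporter library, then dosed for 24 h. Total RNA is reverse-transcribed, amplified, fluorescently end-labeled and HpaI-cut before capillary electrophoresis; activity is fitted bidirectionally against DMSO controls.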

[10] = ATG_RORE_CIS: Attagene CIS-FACTORIAL HepG2 Assay for human RAR-related Orphan Receptor Element (RORE) (AID 2282959); details: HepG2 Attagene cis-factorial RORE reporter, mRNA; actives raise or lower the signal
Method in brief: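 Cells were HepG2 carrying transfected cis-regulated reporter constructs, dosed for 24 hours. Total RNA was reverse-transcribed and reporter cDNA amplified, fluorescently labeled and sized by capillary electrophoresis. Activity was fitted bidirectionally relative to DMSO.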

[11] = ATG_SREBP_CIS: Attagene CIS-FACTORIAL HepG2 Assay for human Sterol Regulatory Element Binding (SREBP) (AID 2282962); details: HepG2 Attagene cis-factorial SREBP reporter, mRNA; actives raise or lower the signal
Method in brief: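 Twenty-four hours after chemical dosing of transfected HepG2 cultures, reporter RNA was converted to cDNA, amplified, end-labelled with 6-FAM and resolved by capillary electrophoresis. Responses were fitted relative to DMSO.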

[12] = molecular target: Signal transducer and activator of transcription 3 (Homo sapiens) (UniProt P40763); assay: ATG_STAT3_CIS: Attagene CIS-FACTORIAL HepG2 Assay for human Signal Transducer and Activator of Transcription 3 (STAT3) (AID 2282963); details: HepG2, Attagene cis-factorial STAT3 reporter transcription; actives raise or lower the signal
Signal transducer and activator of transcription 3 (Homo sapiens), sequence (P40763 whole entry, looked up): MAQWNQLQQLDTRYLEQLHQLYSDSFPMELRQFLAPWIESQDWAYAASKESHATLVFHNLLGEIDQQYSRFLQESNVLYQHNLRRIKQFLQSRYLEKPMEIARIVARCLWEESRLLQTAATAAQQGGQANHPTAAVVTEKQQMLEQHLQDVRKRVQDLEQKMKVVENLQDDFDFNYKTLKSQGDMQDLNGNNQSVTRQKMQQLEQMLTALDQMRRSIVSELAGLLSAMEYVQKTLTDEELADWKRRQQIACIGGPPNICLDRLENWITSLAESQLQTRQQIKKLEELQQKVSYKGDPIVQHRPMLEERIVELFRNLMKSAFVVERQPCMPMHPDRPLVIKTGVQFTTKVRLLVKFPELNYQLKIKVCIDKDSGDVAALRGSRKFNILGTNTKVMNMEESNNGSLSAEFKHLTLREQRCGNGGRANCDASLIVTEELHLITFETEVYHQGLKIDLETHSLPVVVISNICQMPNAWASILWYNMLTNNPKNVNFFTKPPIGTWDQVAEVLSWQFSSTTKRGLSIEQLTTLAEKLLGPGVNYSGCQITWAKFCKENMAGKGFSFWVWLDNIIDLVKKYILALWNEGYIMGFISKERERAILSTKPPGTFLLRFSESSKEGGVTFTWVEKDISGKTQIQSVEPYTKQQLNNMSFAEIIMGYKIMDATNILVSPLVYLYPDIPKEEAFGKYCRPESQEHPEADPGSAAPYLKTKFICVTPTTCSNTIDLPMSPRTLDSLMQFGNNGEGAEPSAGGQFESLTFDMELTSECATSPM
Method in brief: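 Values derive from bidirectional fits relative to DMSO of reporter mRNA levels, measured by RT-PCR with capillary electrophoresis, in HepG2 cells carrying transiently transfected cis-regulated reporter units and exposed 24 h.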

[13] = ATG_GRE_CIS: Attagene CIS-FACTORIAL HepG2 Assay for human Glucocorticoid Response Elements (GRE) (AID 2282947); details: HepG2 GRE cis-reporter, Attagene multiplex mRNA; actives raise or lower the signal
Method in brief: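 Endogenous transcription factor activity is read through cis-element reporter constructs transiently transfected into HepG2 cells. After 24 h treatment, labelled RT-PCR products are resolved by capillary electrophoresis; DMSO sets baseline for bidirectional curve fitting.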

[14] = ATG_M_32_CIS: Attagene CIS-FACTORIAL HepG2 Assay for M32 Transcription Factor (Internal Marker) (AID 2282949); details: HepG2 Attagene cis-factorial M32 reporter, mRNA; actives raise or lower the signal;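 further: background control marker of the multiplexed CIS panel rather than a real target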
Method in brief: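 Internal background marker read-out: RT-PCR/capillary electrophoresis fluorescence of reporter transcripts from transiently transfected HepG2 cells after 24 h chemical exposure. Activity fitted bidirectionally relative to DMSO negative control.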

[15] = ATG_PXRE_CIS: Attagene CIS-FACTORIAL HepG2 Assay for human Pregnane X Receptor Element (PXRE) (AID 2282957); details: HepG2 Attagene CIS-FACTORIAL PXRE reporter, mRNA; actives raise or lower the signal
Method in brief: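 Cis-element reporter mRNA in human hepatoma HepG2 cells is measured 24 h post-dosing by RT-PCR, primer-extension labeling and capillary electrophoresis; gain or loss of signal is fitted relative to DMSO.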

[16] = ATG_Sox_CIS: Attagene CIS-FACTORIAL HepG2 Assay for human SRY-box transcription factor (SOX) (AID 2282960); details: HepG2 Attagene cis-factorial SOX reporter, mRNA; actives raise or lower the signal
Method in brief: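 Transient MRTU transfection of HepG2; 24 h compound incubation; TriZol RNA, oligo(dT) RT, PCR, 6-FAM primer extension, HpaI cut, CE. Bidirectional fit, DMSO = baseline.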

[17] = molecular target: Transcription factor Sp1 (Homo sapiens) (UniProt P08047); assay: ATG_Sp1_CIS: Attagene CIS-FACTORIAL HepG2 Assay for human Specificity Protein 1 (Sp1) (AID 2282961); details: HepG2 Sp1 cis-reporter transcription, actives raise or lower the signal
Transcription factor Sp1 (Homo sapiens), sequence (P08047 whole entry, looked up): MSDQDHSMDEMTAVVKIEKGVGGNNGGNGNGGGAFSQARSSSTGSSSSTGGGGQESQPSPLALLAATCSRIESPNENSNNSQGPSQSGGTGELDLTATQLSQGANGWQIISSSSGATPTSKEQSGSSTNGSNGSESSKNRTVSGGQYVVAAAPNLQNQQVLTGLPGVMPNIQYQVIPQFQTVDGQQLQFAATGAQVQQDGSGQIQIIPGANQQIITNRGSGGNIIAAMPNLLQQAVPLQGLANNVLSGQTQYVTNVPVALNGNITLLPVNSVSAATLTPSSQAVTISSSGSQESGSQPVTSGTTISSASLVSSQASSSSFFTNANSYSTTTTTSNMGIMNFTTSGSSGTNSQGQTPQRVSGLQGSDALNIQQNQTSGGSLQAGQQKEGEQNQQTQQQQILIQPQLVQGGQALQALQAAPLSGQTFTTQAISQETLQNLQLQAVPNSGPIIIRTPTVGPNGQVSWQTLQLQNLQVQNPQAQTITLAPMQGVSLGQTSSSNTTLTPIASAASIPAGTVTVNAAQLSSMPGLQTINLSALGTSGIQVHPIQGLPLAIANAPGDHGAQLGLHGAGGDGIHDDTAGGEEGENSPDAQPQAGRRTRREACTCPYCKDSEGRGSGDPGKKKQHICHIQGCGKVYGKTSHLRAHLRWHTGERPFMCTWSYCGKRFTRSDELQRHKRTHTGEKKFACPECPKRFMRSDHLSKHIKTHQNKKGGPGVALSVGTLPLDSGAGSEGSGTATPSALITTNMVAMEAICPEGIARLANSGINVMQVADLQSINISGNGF
Method in brief: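 Endogenous Sp1 activity was gauged in human liver HepG2 cells bearing transfected reporter units under a cis-regulating promoter. After 24 h dosing, reporter mRNA was quantified by RT-PCR with capillary electrophoresis, and activity fitted bidirectionally versus DMSO.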

[18] = ATG_TA_CIS: Attagene CIS-FACTORIAL HepG2 Assay for human TA Basal Promoter (AID 2282964); details: HepG2 Attagene CIS-factorial TA basal promoter reporter; actives raise or lower the signal
Method in brief: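 Multiplexed mRNA reporter assay, HepG2, 24 h. Reporter cDNA amplified, 6-FAM primer-extended, HpaI-cut, CE-sized; DMSO = negative control and baseline.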

[19] = ATG_TCF_b_cat_CIS: Attagene CIS-FACTORIAL HepG2 Assay for human T-Cell-Factor with beta-catenin (TCF/b-cat) (AID 2282965); details: HepG2 TCF/beta-catenin cis-reporter transcription, actives raise or lower the signal
Method in brief: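 HepG2, transient MRTU transfection, cis-element-driven reporters (endogenous TFs). 24 h compound exposure. Readout: reporter mRNA by RT-PCR + 6-FAM primer extension, HpaI digest, capillary electrophoresis. Gain/loss fit vs DMSO baseline.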

[20] = ATG_PBREM_CIS: Attagene CIS-FACTORIAL HepG2 Assay for human Phenobarbital-responsive Enhancer Module (PBREM) (AID 2282955); details: HepG2 PBREM cis-reporter, Attagene multiplexed transcription; actives raise or lower the signal
Method in brief: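 Fluorescence of labelled reporter cDNA fragments, resolved by capillary electrophoresis, gives mRNA induction in transfected HepG2 cells treated for 24 h; DMSO serves as negative control and baseline.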

Measured: AC50

O=C1C2(Cl)C3(Cl)C4(Cl)C(Cl)(Cl)C5(Cl)C3(Cl)C1(Cl)C5(Cl)C24Cl (stereo unspecified)
inactive: [1] | [2] | [3] | [4] | [5] | [6] | [7] | [8] | [9] | [10] | [11] | [12]
active: [1] 7.38 µM | [2] 15.1 µM | [5] 11.1 µM | [6] 16.7 µM | [7] 3.57 µM and 16.2 µM | [8] 15.7 µM | [9] 14 µM | [12] 5.58 µM

Oc1c(I)cc(I)cc1I
inactive: [1] | [13] | [14] | [3] | [5] | [15] | [17] | [11] | [12]
active: [2] 100 µM | [4] 41.9 µM | [6] 125 µM | [7] 100 µM | [8] 77.1 µM | [9] 64.2 µM | [10] 31.1 µM | [16] 160 µM | [18] 55.8 µM | [19] 25.9 µM

CCC(=O)C(CC(C)N(C)C)(c1ccccc1)c1ccccc1 (stereo unspecified)
active: [15] 18.6 µM | [11] 14.2 µM
inactive: [1] | [13] | [2] | [14] | [3] | [4] | [5] | [6] | [7] | [8] | [9] | [10] | [17] | [12] | [18]

N#CCCO
inactive: [1] | [13] | [2] | [14] | [3] | [4] | [5] | [6] | [7] | [8] | [15] | [9] | [10] | [16] | [11] | [12] | [18] | [19]

CC(=O)OC(c1ccccc1)C(Cl)(Cl)Cl (stereo unspecified)
inactive: [1] | [13] | [2] | [14] | [3] | [4] | [5] | [6] | [7] | [8] | [9] | [10] | [16] | [17] | [11] | [12] | [18] | [19]
active: [15] 48.6 µM

CC(C)C1CCC(Cc2ccc(Cl)cc2)C1(O)Cn1cncn1 (stereo unspecified)
inactive: [1] | [13] | [2] | [14] | [3] | [4] | [5] | [6] | [8] | [10] | [16] | [17] | [11] | [12] | [18] | [19]
active: [15] 1.04 µM

C[C@H]1O[C@@H](O[C@H]2[C@@H](O)C[C@H](O[C@H]3[C@@H](O)C[C@H](O[C@H]4CC[C@@]5(C)[C@H](CC[C@@H]6[C@@H]5CC[C@]5(C)[C@@H](C7=CC(=O)OC7)CC[C@]65O)C4)O[C@@H]3C)O[C@@H]2C)C[C@H](O)[C@@H]1O
inactive: [1] | [3] | [4] | [20] | [8] | [9] | [10] | [16] | [18] | [19]
active: [13] 0.123 µM | [2] 0.254 µM | [5] 0.0564 µM | [15] 0.0564 µM | [11] 7.83 µM | [12] 0.196 µM
